Among the data in PubChem BioAssay AID720531 (The Scripps Research Institute Molecular Screening Center, 2013) are inhibition values, retold here.

In all, about 1,000 compounds went through this assay and about 270 (27%) were called active. Not all results are given here. Values without a mark were called inactive. Cut-off read from the data, not from the text of the source: active = inhibition above about 14%; inactive = the rest.

The target of the assay is Methyl-CpG-binding domain protein 2 (Homo sapiens) (UniProt Q9UBB5). In words: inhibitors of MBD2 binding to methylated DNA, confirmation, biochemical, TR-FRET, DNA-binding domain, human (AID 720531). Particulars: TR-FRET MBD2-DBD binding to methylated oligonucleotide; at 4.4 µM; stronger effect = higher value. (In TR-FRET formats the signal depends on donor and acceptor labels being close together.)
Sequence of Methyl-CpG-binding domain protein 2 (Homo sapiens) (Q9UBB5 whole entry, looked up, the tested form may be a part): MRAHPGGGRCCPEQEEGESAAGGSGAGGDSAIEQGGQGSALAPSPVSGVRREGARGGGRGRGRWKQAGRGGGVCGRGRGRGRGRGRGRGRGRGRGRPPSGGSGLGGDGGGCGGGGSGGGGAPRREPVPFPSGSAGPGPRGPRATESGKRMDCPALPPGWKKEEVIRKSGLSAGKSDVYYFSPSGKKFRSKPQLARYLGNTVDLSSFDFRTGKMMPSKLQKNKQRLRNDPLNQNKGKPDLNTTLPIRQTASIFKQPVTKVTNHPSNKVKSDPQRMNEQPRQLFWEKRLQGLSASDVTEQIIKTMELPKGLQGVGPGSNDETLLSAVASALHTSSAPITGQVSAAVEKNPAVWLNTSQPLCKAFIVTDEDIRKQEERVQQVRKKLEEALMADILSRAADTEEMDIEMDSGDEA
What is called inhibition is the change of the read-out against control, counted positive when it falls. Take `Cc1cc(C)c2nc3nc(C)cc(C)c3c(N)c2c1`: the inhibition is 45.1% (active).

As to `Cc1ccc(C)c(NC(=O)c2ccc(OC(=O)c3ccco3)cc2)c1`, the inhibition was 4.94%.

As to `COC(=O)c1ccc2nc(C3CCCCC3)c(Cc3cccc(F)c3)n2c1`, the inhibition is 4.72%.

Regarding `COc1ccc(COC[C@H](CC(C)C)N2CCN(C(=O)c3cccc(C(F)(F)F)c3)CCC2=O)cc1`, the inhibition was 5.45%.

`COc1ccc(CNC(=O)c2c[nH]c3c(OC)cc(OC)cc3c2=O)cc1`: the inhibition is 3.79%.

`COC(=O)c1cccc(NC(=O)c2cccc(N3C(=O)CCC3=O)c2)c1`: the inhibition was 1.64%.

Regarding `COC(=O)c1ccc(CSc2nncn2N)cc1`, the inhibition was 1.91%.

`CCOc1ccc(-n2c(SCC(=O)Nc3ccc(OC)cc3)nc3sc4c(c3c2=O)CCN(C)C4)cc1`: the inhibition was 4.44%.

With `Cc1cccc(NC(=O)C[C@H]2CC[C@H]3[C@@H](COc4ccc(NC(=O)Nc5ccccc5)cc4C(=O)N3C)O2)c1`, the inhibition is 8.99%.

In the case of `COC(=O)c1ccc2nc(-c3cccc(Br)c3)c(Cc3ccc(OC)cc3C)n2c1`, the inhibition is 8.39%.

`CCOC(=O)CCP(=O)(O)C(O)(c1ccccc1)c1ccccc1`: the inhibition was 5.44%.

As for `CC(C)c1nc(CNC(=O)CC2C(=O)NCCN2Cc2cccc(F)c2F)cs1` (stereo not given), the inhibition was 1.21%.

For the compound `COc1ccccc1C(=O)NNC(=O)CCN1C(=O)/C(=C\c2ccccc2)SC1=S`, the inhibition is 1.72%.

Regarding `Brc1ccc(-c2n(-c3ccccn3)c3ccccc3[n+]2-c2ccccn2)cc1`, the inhibition was 76.4% (active).

As to `C=CCn1c(=S)[nH]c2scc(-c3ccco3)c2c1=O`, the inhibition is 27.2% (active).

`C=C1c2c(Cl)ccc(O)c2C(O)=C2C(=O)[C@]3(O)C(O)=C(C(N)=O)C(=O)[C@@H](N(C)C)[C@@H]3[C@@H](O)C12` (stereo not given in full): the inhibition was 7.25%.

For the compound `CCN(CC)CCOc1ccc2c(c1)C(=NNC(=O)c1ccccn1)c1cc(OCCN(CC)CC)ccc1-2`, the inhibition is 112% (active).

As to `CCOC(=O)c1sc(NC(=O)CCN2CCOCC2)c(C(=O)OCC)c1C`, the inhibition is 1.01%.

In the case of `COc1ccc2c(c1)c(=Cc1ccc(N(C)C)cc1)c1cc(-c3ccccc3)[n+](C)n12`, the inhibition is 73% (active).

In the case of `Cc1ccc(-c2ccnc3nc(Sc4ncc(C(F)(F)F)cc4Cl)nn23)cc1`, the inhibition is 3.6%.

As to `CCOC(=O)C1C(=O)OC2(CCCC2)C1C(=O)OCC` (stereo not given), the inhibition is 1.9%.

For `CCOc1ccc(S(=O)(=O)N2CCC(c3ccccc3)CC2)cc1C(=O)O`, the inhibition was 0.33%.

As for `Cc1c(NS(=O)(=O)c2cc(C(=O)NCCc3ccc(F)cc3)cc(Cl)c2Cl)c(=O)n(-c2ccccc2)n1C`, the inhibition is 3.66%.

Consider `Cc1ccc(C(=O)Nc2ccc3c(c2)OCO3)cc1S(=O)(=O)N1CCCCC1`, for which the inhibition was 5.06%.

Regarding `Cc1ccccc1NC(=O)CN1C(=O)N/C(=C\c2cccn2-c2cccc(C(=O)O)c2)C1=O`, the inhibition was 21.2% (active).

Consider `CC(C)Oc1ccc(C2NC(=O)NC2=O)cc1` (stereo not given), for which the inhibition was 6.62%.

With `C=CCN1C(=O)c2ccc(C(=O)N3CCC(C(=O)OCC)CC3)cc2C1=O`, the inhibition was 4.08%.

Take `Cc1ccc(Cc2cnc(N)s2)o1`: the inhibition was 2.75%.

In the case of `CCOC(=O)c1ccc(-n2c(CCC(=O)O)ccc2-c2ccccc2)cc1`, the inhibition was -0.54%.

Take `CNC(=O)C[C@H]1C(=O)N(c2ccc(OC)cc2)C[C@@H]1Cc1ccccc1`: the inhibition is 2.83%.

For `CCOc1ccc(N(CC(=O)NCCOc2ccccc2OC)S(=O)(=O)c2ccccc2)cc1`, the inhibition is 2.61%.

As to `O=C(CC1CCCCC1)Nc1c2c(nn1-c1ccc(F)cc1)CS(=O)(=O)C2`, the inhibition is 1.28%.

`COC(=O)c1cn(C)c2ccc(S(=O)(=O)N3CC(C)CC(C)C3)cc2c1=O` (stereo not given): the inhibition was 6.67%.

For `C=CC1=C(C(=O)O)N2C(=O)[C@@H](NC(=O)/C(=N\OCC(=O)O)c3csc(N)n3)[C@H]2SC1`, the inhibition was 104% (active).

`C=CCN(C(=O)[C@@H](CCCC)[C@@H](O)c1ccc(Cl)cc1)c1ccccc1`: the inhibition was 3.23%.

In the case of `Nc1ccccc1C(=O)NC1CCCCNC1=O` (stereo not given), the inhibition was 0.65%.

As to `COC(=O)c1c(NC(=O)c2ccc(S(=O)(=O)N3CCOCC3)cc2)sc2c1CCN(C(C)C)C2`, the inhibition was 23.6% (active).

Turning to `CN(C)CCNC(=O)c1ccc(Cl)c2cc3ccccc3nc12`, the inhibition is 68.7% (active).

In the case of `CN(C)[C@@H]1C(=O)C(C(N)=O)=C(O)[C@@]2(O)C(=O)C3=C(O)c4c(O)ccc(Cl)c4[C@@H](O)[C@H]3C[C@@H]12`, the inhibition is 0.76%.

On to `CN(C(=O)COC(=O)c1cc(-c2ccco2)nc2ccccc12)C1CCS(=O)(=O)C1` (stereo not given), for which the inhibition was 32.3% (active).

Regarding `CC(=O)c1ccccc1NC(=O)COC(=O)C1COc2ccccc2O1` (stereo not given), the inhibition was -0.13%.

Consider `COC(=O)[C@]12C[C@H](CC(=O)NCCC(C)C)C(=O)N(CCc3ccc(OC)c(OC)c3)C1=C[C@H](C(C)(C)C)O[C@@H]2C`, for which the inhibition was 2.11%.

Consider `Cc1c(C=O)n(C)n(-c2ccccc2)c1=O`, for which the inhibition was 6.3%.

Take `COc1nc(N(C)C)nc(N2CC(=O)N(CCNS(=O)(=O)c3ccc(C)cc3)C2=N)n1`: the inhibition was 3.06%.

As for `COc1ccc(OCc2cc(C(=O)NCC3(C)COC3)no2)c(Cl)c1`, the inhibition was -0.36%.

For the compound `Cc1cccc(CN2CCN(C3CN(Cc4cn(Cc5cc(C)cc(C)c5)nn4)S(=O)(=O)C3)CC2)c1` (stereo not given), the inhibition is 1.92%.

For the compound `COc1ccc2[nH]c3c(C)c4cc[n+](C)cc4c(C)c3c2c1`, the inhibition was 109% (active).

As for `c1ccc2cc3c(NCCN4CCOCC4)ccnc3cc2c1`, the inhibition is 25% (active).

In the case of `CCOc1cc(-c2noc(CCCC(=O)NC3CCCCC3)n2)ccc1OC`, the inhibition was 7.12%.

As to `CCOc1cc(N2CCOCC2)c(OCC)cc1NC(=O)c1cc(C)nc2ccccc12`, the inhibition was 2.46%.

On to `CO/N=C(/CS(=O)(=O)c1ccc(Br)cc1)c1ccc(OC)cc1`, for which the inhibition was 3.47%.

As for `O=c1ccc2c(-c3ccccc3S(=O)(=O)O)c3ccc(O)c(O)c3oc-2c1O`, the inhibition was 94.4% (active).

Consider `CCOc1ccc(NC(=O)c2cc(C)nc3ccccc23)cc1`, for which the inhibition was 1.13%.

On to `O=C(c1n[nH]c2c1CCC2)N1CCCC(Nc2cccc(F)c2)C1` (stereo not given), for which the inhibition is 3.32%.

Take `COc1ccc(-n2cc(-c3ccccc3)c3c(=S)nc[nH]c32)cc1`: the inhibition is 3.57%.
